Source: PubChem BioAssay (NCI)
Compounds without any hit were thinned out: in the full panel of roughly 79,000, 15% have a hit. The source made the active and inactive calls. Cut-off read from the data, not from the text of the source: active = growth inhibition above about 70%; inactive = the rest.

Legend:
[1] = NCI Yeast Anticancer Drug Screen. Data for the rad52 strain (AID 147);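 note: 0% = growth of vehicle-treated control cultures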; conditions: S. cerevisiae rad52 mutant growth inhibition, hits give high values
Method in brief: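 Here a repair-compromised yeast strain receives each compound; its growth is then quantified and normalised to vehicle-only controls.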

[2] = NCI Yeast Anticancer Drug Screen. Data for the wt1 strain (AID 149);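 note: 0% = growth of vehicle-treated wt1 cultures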; conditions: S. cerevisiae wt1 strain (SPY 50644) growth inhibition, hits give high values
Method in brief: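 wt1 strain grown with compound or vehicle; inhibition taken from the growth difference.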

[3] = NCI Yeast Anticancer Drug Screen. Data for the rad50EPP+ strain (AID 151);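 note: 0% = growth of vehicle-treated control cultures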; conditions: S. cerevisiae rad50 mutant strain, hits give high values
Method in brief: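 Read-out is yeast growth inhibition relative to vehicle; cells used were the rad50EPP+ strain.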

[4] = NCI Yeast Anticancer Drug Screen. Data for the mgt1 strain (AID 153); conditions: S. cerevisiae mgt1 mutant growth inhibition, hits give high values
Method in brief: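 Measured: inhibition of mgt1 yeast growth by compound, normalized to vehicle-treated cultures.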

[5] = NCI Yeast Anticancer Drug Screen. Data for the rad50 strain (AID 155);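 note: 0% = growth of vehicle-only cultures of the same strain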; conditions: S. cerevisiae rad50 strain growth inhibition, hits give high values
Method in brief: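 DNA repair mutant yeast, compound exposure, growth read-out; inhibition is taken relative to vehicle.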

[6] = NCI Yeast Anticancer Drug Screen. Data for the mec2-1 strain (AID 157); conditions: S. cerevisiae mec2-1 strain, hits give high values
Method in brief: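 Using mec2-1 yeast: add compound, measure growth, express inhibition versus vehicle-treated cultures.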

[7] = NCI Yeast Anticancer Drug Screen. Data for the rad14 strain (AID 159);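 note: 0% = growth of vehicle-treated control cultures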; conditions: S. cerevisiae rad14 strain growth inhibition, hits give high values
Method in brief: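 DNA repair-defective yeast, compound-exposed; % growth inhibition derived by comparison with vehicle-treated controls.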

[8] = NCI Yeast Anticancer Drug Screen. Data for the sgs1 mgt1 strain (AID 161);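 note: 0% = growth of cultures given vehicle only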; conditions: S. cerevisiae sgs1 mgt1 strain, hits give high values
Method in brief: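 Percent growth inhibition was derived by comparing compound-exposed mutant yeast with vehicle-exposed cultures. The strain carries alterations in DNA damage repair.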

[9] = NCI Yeast Anticancer Drug Screen. Data for the cln2 rad14 strain (AID 165);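 note: 0% = growth equal to vehicle treated cultures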; conditions: S. cerevisiae cln2 rad14 strain, hits give high values
Method in brief: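 Yeast strain cln2 rad14, bearing defects in cell cycle control and DNA repair, serves as the test system; values reflect growth inhibition compared with vehicle.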

[10] = NCI Yeast Anticancer Drug Screen. Data for the bub3 strain (AID 167); conditions: S. cerevisiae bub3 mutant strain, hits give high values
Method in brief: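 In this screen, a yeast mutant lacking normal mitotic checkpoint function is challenged with compound. Relative growth versus vehicle gives the inhibition value.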

[11] = NCI Yeast Anticancer Drug Screen. Data for the wt2 strain (AID 169);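 note: 0% = growth of vehicle-treated yeast cultures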; conditions: S. cerevisiae wt2 strain growth inhibition, hits give high values
Method in brief: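 Treated yeast vs. vehicle-treated yeast: growth inhibition determined.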

[12] = NCI Yeast Anticancer Drug Screen. Data for the mlh1 strain (AID 171);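 note: 0% = growth of vehicle-treated control cultures of the same strain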; conditions: S. cerevisiae mlh1 strain growth inhibition, hits give high values
Method in brief: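 A yeast strain with a defined genetic lesion serves as the test organism. Cultures receive compound or vehicle, and growth is measured.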

[13] = NCI Yeast Anticancer Drug Screen. Data for the sgs1 strain (AID 173);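 note: 0% = growth of vehicle-only control cultures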; conditions: S. cerevisiae sgs1 mutant, hits give high values
Method in brief: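 A genetically defined yeast mutant is incubated with the test compound, and its growth is compared to that of the same strain given vehicle.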

[14] = NCI Yeast Anticancer Drug Screen. Data for the mlh1 rad18 strain (AID 175); conditions: S. cerevisiae mlh1 rad18 strain growth inhibition, hits give high values
Method in brief: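 Steps: expose repair-defective yeast to compound; measure growth; express inhibition against vehicle-treated controls.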

[15] = NCI Yeast Anticancer Drug Screen. Data for the rad18 strain (AID 177); conditions: S. cerevisiae rad18 mutant growth inhibition, hits give high values
Method in brief: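 Measured value is growth inhibition of a yeast strain bearing a DNA repair alteration, referenced to vehicle-treated cells.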

[16] = at 5.0 µM (retest, dose inferred, filed as 0.5)
[17] = at 50.0 µM (retest, dose inferred, filed as 5.0)

Measured: growth inhibition

CCOc1ccccc1N=Cc1c2ccccc2cc2ccccc12
active: [1]; at 11.0 µM 98% | [1]; at 33.0 µM 99% | [1]; at 100.0 µM 99% | [2]; at 11.0 µM 95% | [2]; at 33.0 µM 97% | [2]; at 100.0 µM 95% | [3]; at 33.0 µM 90% | [3]; at 100.0 µM 89% | [4]; at 3.7 µM 75% | [4]; at 11.0 µM 97% | [4]; at 33.0 µM 98% | [4]; at 100.0 µM 98% | [5]; at 11.0 µM 97% | [5]; at 33.0 µM 98% | [5]; [17] 98% | [5]; at 50.0 µM 88.8% | [5]; at 100.0 µM 97% | [6]; at 11.0 µM 98% | [6]; at 33.0 µM 98% | [6]; [17] 99% | [6]; at 50.0 µM 90.8% | [6]; at 100.0 µM 98% | [7]; at 3.7 µM 74% | [7]; at 11.0 µM 98% | [7]; at 33.0 µM 98% | [7]; at 100.0 µM 98% | [8]; [17] 98% | [8]; at 50.0 µM 90.9% | [9]; [17] 98% | [10]; at 11.0 µM 96% | [10]; at 33.0 µM 98% | [10]; [17] 99% | [10]; at 50.0 µM 89.9% | [10]; at 100.0 µM 97% | [11]; at 11.0 µM 96% | [11]; at 33.0 µM 98% | [11]; at 100.0 µM 97% | [12]; at 11.0 µM 97% | [12]; at 33.0 µM 98% | [12]; at 100.0 µM 97% | [13]; at 11.0 µM 96% | [13]; at 33.0 µM 97% | [13]; at 100.0 µM 96% | [14]; [17] 98% | [14]; at 50.0 µM 86.5% | [15]; at 11.0 µM 97% | [15]; at 33.0 µM 98% | [15]; at 100.0 µM 97%
inactive: [1]; at 1.2 µM 10% | [1]; at 3.7 µM 28% | [2]; at 1.2 µM -2% | [2]; at 3.7 µM 26% | [3]; at 1.2 µM -4% | [3]; at 3.7 µM 24% | [3]; at 11.0 µM 63% | [4]; at 1.2 µM 2% | [5]; at 1.2 µM 1% | [5]; at 3.7 µM 39% | [5]; [16] 11% | [6]; at 1.2 µM -18% | [6]; at 3.7 µM 33% | [6]; [16] 7% | [7]; at 1.2 µM -23% | [8]; [16] -8% | [9]; [16] 44% | [9]; at 50.0 µM 58.6% | [10]; at 1.2 µM 4% | [10]; at 3.7 µM 34% | [10]; [16] 37% | [11]; at 1.2 µM -4% | [11]; at 3.7 µM 34% | [12]; at 1.2 µM 18% | [12]; at 3.7 µM 56% | [13]; at 1.2 µM -18% | [13]; at 3.7 µM 24% | [14]; [16] 38% | [15]; at 1.2 µM -3% | [15]; at 3.7 µM 21%
